Where “and” joins values, the source holds several entries; their conditions need not be identical. Equal entries are not always repeated. Compounds without any hit were thinned out: in the full panel of roughly 83,000, 20% have a hit.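 Values shown are percent growth following 48 h exposure of cells in 96-well plates to a single concentration of compound; below 10 was considered active.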 Calls of active or inactive are those of the source.
Experiments:
Assay in all cases: NCI-60 one-dose screen, 48 h (100 = growth as untreated, 0 = no growth, -100 = all killed)
DU-145 prostate = test system: DU-145 prostate
K-562 leukemia = test system: K-562 leukemia
MALME-3M melanoma = test system: MALME-3M melanoma
MDA-MB-231 breast = test system: MDA-MB-231 breast
RXF 393 renal = test system: RXF 393 renal
SF-268 CNS = test system: SF-268 CNS
SF-295 CNS = test system: SF-295 CNS
SF-539 CNS = test system: SF-539 CNS
UACC-257 melanoma = test system: UACC-257 melanoma
M14 melanoma = test system: M14 melanoma

Measured: growth

CC(=O)/C=C/c1ccc(N(CCO)Cc2ccc(C(C)(C)C)cc2)cc1
inactive: DU-145 prostate; 10 µM 78% | K-562 leukemia; 10 µM 54.6% | MALME-3M melanoma; 10 µM 84.5% | MDA-MB-231 breast; 10 µM 77.5% | RXF 393 renal; 10 µM 87.5% | SF-268 CNS; 10 µM 78.9% | SF-295 CNS; 10 µM 63.5% | SF-539 CNS; 10 µM 86.9% | UACC-257 melanoma; 10 µM 80.8% | M14 melanoma; 10 µM 69.4%
active: DU-145 prostate; 100 µM -99.7% | K-562 leukemia; 100 µM -49.3% | MALME-3M melanoma; 100 µM -85.8% | MDA-MB-231 breast; 100 µM -90.4% | RXF 393 renal; 100 µM -75.9% | SF-268 CNS; 100 µM -82.2% | SF-295 CNS; 100 µM -84.9% | SF-539 CNS; 100 µM -96.4% | UACC-257 melanoma; 100 µM -79.5% | M14 melanoma; 100 µM -84.9%

O=C(CCCCCCCCC(=O)N/N=C\c1ccccc1O)N/N=C\c1ccccc1O
active: M14 melanoma; 10 µM unless noted -9%
inactive: DU-145 prostate; 10 µM unless noted 26.7% | K-562 leukemia; 10 µM unless noted 16.4% | MALME-3M melanoma; 10 µM unless noted 15.1% | MDA-MB-231 breast; 10 µM unless noted 38.1% | RXF 393 renal; 10 µM unless noted 31.1% | SF-268 CNS; 10 µM unless noted 14.6% | SF-295 CNS; 10 µM unless noted 36% | SF-539 CNS; 10 µM unless noted 16.7% | UACC-257 melanoma; 10 µM unless noted 20.2%

COC(=O)N/N=C/c1c[n+]([O-])c2ccccc2[n+]1[O-]
inactive: DU-145 prostate; 10 µM unless noted 114% | K-562 leukemia; 10 µM unless noted 103% | MALME-3M melanoma; 10 µM unless noted 108% | MDA-MB-231 breast; 10 µM unless noted 110% | RXF 393 renal; 10 µM unless noted 125% | SF-268 CNS; 10 µM unless noted 106% | SF-295 CNS; 10 µM unless noted 93.4% | SF-539 CNS; 10 µM unless noted 101% | UACC-257 melanoma; 10 µM unless noted 95.1% | M14 melanoma; 10 µM unless noted 106%

N#C/C(=C\c1ccccc1Cl)c1cc2ccccc2[nH]1
inactive: DU-145 prostate; 10 µM unless noted 100% | K-562 leukemia; 10 µM unless noted 70.5% | MALME-3M melanoma; 10 µM unless noted 92.8% | MDA-MB-231 breast; 10 µM unless noted 68.7% | RXF 393 renal; 10 µM unless noted 102% | SF-268 CNS; 10 µM unless noted 96.3% | SF-295 CNS; 10 µM unless noted 93.9% | SF-539 CNS; 10 µM unless noted 89.4% | UACC-257 melanoma; 10 µM unless noted 94.2% | M14 melanoma; 10 µM unless noted 91.8%

O=C(/C=C/c1cccc(Oc2ccc(Cl)cc2)c1)c1ccccc1
inactive: DU-145 prostate; 10 µM 95.3% | K-562 leukemia; 10 µM 31.6% | MALME-3M melanoma; 10 µM 102% | MDA-MB-231 breast; 10 µM 113% | RXF 393 renal; 10 µM 101% | SF-268 CNS; 10 µM 101% | SF-295 CNS; 10 µM 94.9% | SF-539 CNS; 10 µM 99.8% | UACC-257 melanoma; 10 µM 101% | M14 melanoma; 10 µM 89.5%
active: DU-145 prostate; 100 µM -98.4% | K-562 leukemia; 100 µM -29% | MALME-3M melanoma; 100 µM -85.2% | MDA-MB-231 breast; 100 µM -61.9% | RXF 393 renal; 100 µM -68.2% | SF-268 CNS; 100 µM -78.3% | SF-295 CNS; 100 µM -95.3% | SF-539 CNS; 100 µM -92.3% | UACC-257 melanoma; 100 µM -86.8% | M14 melanoma; 100 µM -54.4%

O=C(O)c1ccccc1Cc1ccc(F)c2ccccc12
inactive: DU-145 prostate; 10 µM unless noted 90.6% and 116% | K-562 leukemia; 10 µM unless noted 103% and 98.4% | MALME-3M melanoma; 10 µM unless noted 102% and 117% | MDA-MB-231 breast; 10 µM unless noted 115% and 106% | RXF 393 renal; 10 µM unless noted 107% and 95.9% | SF-268 CNS; 10 µM unless noted 102% and 103% | SF-295 CNS; 10 µM unless noted 71.1% and 103% | SF-539 CNS; 10 µM unless noted 117% and 107% | UACC-257 melanoma; 10 µM unless noted 107% and 98.8% | M14 melanoma; 10 µM unless noted 129% and 102%

Cc1cc2nc(C(Cl)Cl)nc(-c3ccc(Cl)cc3)n2n1
inactive: K-562 leukemia; 10 µM unless noted 12.2% | UACC-257 melanoma; 10 µM unless noted 30.9%
active: DU-145 prostate; 10 µM unless noted -3.35% | MALME-3M melanoma; 10 µM unless noted -16.5% | MDA-MB-231 breast; 10 µM unless noted -2.03% | RXF 393 renal; 10 µM unless noted -74.4% | SF-268 CNS; 10 µM unless noted 7.03% | SF-295 CNS; 10 µM unless noted 2.71% | SF-539 CNS; 10 µM unless noted 3.16% | M14 melanoma; 10 µM unless noted -20.3%

Cc1nc(Nc2ncc(C(=O)Nc3c(C)cccc3Cl)s2)cc(N2CCN(CCO)CC2)n1
11.2% (inactive) and 8.95% (active): MDA-MB-231 breast; 10 µM unless noted
active: K-562 leukemia; 10 µM unless noted 7.66% | RXF 393 renal; 10 µM unless noted -18.9% and -46.2%
18.8% (inactive) and -9.03% (active): SF-539 CNS; 10 µM unless noted
inactive: DU-145 prostate; 10 µM unless noted 10.2% and 12.5% | MALME-3M melanoma; 10 µM unless noted 51.4% and 31.2% | SF-268 CNS; 10 µM unless noted 28.4% and 30.3% | SF-295 CNS; 10 µM unless noted 57.4% and 37.3% | UACC-257 melanoma; 10 µM unless noted 79.1% and 48.4% | M14 melanoma; 10 µM unless noted 42.4% and 17.5%

COc1ccc(/C=N/C2=C(C#N)C(c3ccccc3)c3c(ccc4ccccc34)O2)cc1 (stereo not given)
active: K-562 leukemia; 10 µM unless noted 8.18% | RXF 393 renal; 10 µM unless noted -8.72% | SF-539 CNS; 10 µM unless noted 6.89%
inactive: DU-145 prostate; 10 µM unless noted 24.6% | MALME-3M melanoma; 10 µM unless noted 47.5% | MDA-MB-231 breast; 10 µM unless noted 33.4% | SF-268 CNS; 10 µM unless noted 50.7% | SF-295 CNS; 10 µM unless noted 10.9% | UACC-257 melanoma; 10 µM unless noted 61.8% | M14 melanoma; 10 µM unless noted 11.8%

CCC(=C(c1ccc(OCCCN(C)C)cc1)c1ccc(OCCCN(C)C)cc1)c1ccc(Cl)cc1
active: DU-145 prostate; 10 µM unless noted -90.8% | K-562 leukemia; 10 µM unless noted 0.345% | MALME-3M melanoma; 10 µM unless noted -79.6% | MDA-MB-231 breast; 10 µM unless noted -85% | RXF 393 renal; 10 µM unless noted -82.7% | SF-268 CNS; 10 µM unless noted -78.3% | SF-295 CNS; 10 µM unless noted -87.4% | SF-539 CNS; 10 µM unless noted -93.2% | UACC-257 melanoma; 10 µM unless noted -77.1% | M14 melanoma; 10 µM unless noted -83.5%

COc1ccc2c(c1)c(-c1nc(-c3c[nH]c4c(Cl)nccc34)cs1)cn2C
inactive: DU-145 prostate; 10 µM unless noted 90% | K-562 leukemia; 10 µM unless noted 90.8% | MALME-3M melanoma; 10 µM unless noted 117% | MDA-MB-231 breast; 10 µM unless noted 52.2% | RXF 393 renal; 10 µM unless noted 83.2% | SF-268 CNS; 10 µM unless noted 111% | SF-295 CNS; 10 µM unless noted 97.2% | SF-539 CNS; 10 µM unless noted 89.7% | UACC-257 melanoma; 10 µM unless noted 100% | M14 melanoma; 10 µM unless noted 90.8%
